We go through 17 molecules from article PMC5540273 (PLoS ONE, 2017).

pKd: −log10 of the molar value.

The test system of one assay is T1, DLK.
T1 construct: gene MAP3K12

The subject of another assay is T2, CTK.
T2 construct: gene MATK

The test system of the next assay is T3, DCAMKL1.
T3 construct: gene DCLK1

The subject of another assay is T4, DCAMKL3.
T4 construct: gene DCLK3
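Further: kd values determined as follow-up on hits from a single-replicate KINOMEscan panel screen.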

As to `CSc1ccc(NC2=C(c3ccccc3Cl)C(=O)NC2=O)cc1` [SB-342411], the pKd (in general, −log10 of the Kd, conventionally taken in molar units) with CLK2 was 6.34.

`CN1c2ccc(-c3ccc(C(=O)NCCO)cc3)cc2-c2[nH]ncc2S1(=O)=O`: the pKd in the assay on CLK2 was 6.15. `Fc1cccc(COc2ccc(Nc3ncnc4sc(-c5ccc[nH]5)cc34)cc2Cl)c1` [GW707818]: the negative-log Kd (pKd) in the assay on CLK4 is < 5.00. In the case of `c1ccc(-c2ccc3c(-c4ccnc(Nc5ccc6c(c5)OCCO6)n4)cnn3n2)cc1` [GW818941], the pKd with CSK is < 5.00.

Take `Cc1ccc(C)c(NC(=O)NCCNc2ccnc(Nc3ccc(F)cc3)n2)c1` [GSK1379878]: in the assay on CSK, the pKd was < 5.00.

`Cc1ccc(NC(=O)c2cccc(C#N)c2)cc1-c1ccc(C(=O)Nc2ccncc2)cc1` [GSK1398463] had a pKd in the assay on DDR2 of 6.85. Still for that read-out and setting: next, `Cn1ccc2ncnc(Oc3ccc(NC(=O)Nc4cccnc4)c(Cl)c3)c21`: 7.12. Consider `CSc1nn2c(=O)cc(N3CCOCC3)nc2n1Cc1cccc(Cl)c1Cl` [GSK2347225], for which the pKd in the assay on DLK was < 5.00. For `COc1ccc(Nc2nccc(N3CCC(NC(=O)Nc4ccc5c(c4)OCO5)C3)n2)cc1` (stereo not drawn) [GSK1379745], the pKd in the assay on CSNK1D is < 5.00. On to `COC(=O)c1c(-c2ccccc2)c2cc(Cl)ccc2c(=O)n1Cc1ccc(S(C)(=O)=O)cc1`, for which the pKd in the assay with CSNK1G1 is < 5.00. For the molecule `Nc1nc(-c2ccc3c(N)n[nH]c3c2)cc(N2CCC[C@@H](C(=O)Nc3ccccc3)C2)n1.O=C(O)C(F)(F)F.O=C(O)C(F)(F)F` [GSK2288359], in the assay with CSNK1G2, the pKd is < 5.00. For the molecule `O=C(Nc1ccccc1F)NC1CCN(c2ccnc(Nc3ccc(F)cc3)n2)C1` (stereo not drawn) [GSK1379722], in the assay on CSNK1G2, the pKd was < 5.00.

For the molecule `Cc1cccc(-c2nc(Nc3ccc4[nH]nnc4c3)c3ccccc3n2)n1` [GW867587], the pKd with CSNK2A1 is 6.11. On to `O=C(Nc1ccccc1)Nc1ccc(Oc2ccc3nccn3n2)cc1`, for which the values for the pKd in the assay with CTK and with DDR2 were < 5.00 and 8.52, respectively.

In the case of `COC(=O)c1cccc(NC(=O)NCCNc2ccnc(Nc3ccc(F)cc3)n2)c1` [GSK1379883], the pKd with DCAMKL1 was < 5.00. `C[C@@H]1CCN(C(=O)CO)C[C@@H]1N(C)c1ncnc2[nH]ccc12` showed a pKd in the assay with DCAMKL3 of 6.62. As for `Clc1ccc(-c2cc(-c3c[nH]nc3-c3ccccn3)ccn2)cc1` [GW681251], the pKd in the assay on DLK was < 5.00.
